# Assay results taken from PubChem BioAssay (NCI).
# About 79,000 compounds went through this panel and 15% of them were active in at least one assay; those are over-represented in the sample as a whole. Calls of active or inactive are those of the source. No stated cut-off is given here; in the data, active means growth inhibition above about 70%; inactive means the rest.
# Test: NCI Yeast Anticancer Drug Screen. Data for the cln2 rad14 strain (AID 165);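 further: 0% = growth equal to vehicle treated cultures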
# Settings: S. cerevisiae cln2 rad14 strain, at 50.0 µM, active compounds read high
# How it was run: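 Yeast carrying cln2 and rad14 alterations (cell cycle control and DNA damage repair) were exposed to compounds. Growth inhibition was measured against vehicle-treated controls.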
row,Structure (SMILES),growth inhibition
1,O=C(O)CC(C(=O)O)C1c2ccccc2-c2ccccc21 (stereo not given),-17.2% (inactive)
2,COc1ccc(C(=O)NNC(=O)c2ccccc2)cc1,10.1% (inactive)
3,Cc1cc(NCCN(C)C)nc(Nc2ccc(Cl)cc2)n1,-13.9% (inactive)
4,O=C1CC2(C(=O)N1CN1CCOCC1)c1ccccc1-c1ccccc12,3.7% (inactive)
5,CCCCCN(C(=O)c1ccccc1C(=O)N(CCCCC)c1ccccc1)c1ccccc1,30.6% (inactive)
6,Brc1nccs1,-11.1% (inactive)
7,COC(=O)N/N=C(\C)CC(=O)Nc1ccc(Cl)cc1,-5.95% (inactive)
8,CCCCCCCCCC1OCCCO1,-0.1% (inactive)
9,CC(=O)OC(C)C(O)C(O)C(/C=C/C1CC=CC(=O)O1)OC(C)=O (stereo not given),10.6% (inactive)
10,O=C1C=Cn2cc(-c3ccccc3)c(-c3ccccc3)c21,19.9% (inactive)
11,CCOC(=O)CNC(=O)C(Cc1ccccc1)NC(=O)c1ccccc1NC(=O)c1ccccc1 (stereo not given),13.3% (inactive)
12,CN(C)c1ccc2c(c1)Cc1cc(NC(=O)CCC(=O)O)ccc1-2,-1.6% (inactive)
13,CC(C)CCN(C(=O)CCl)c1ccccc1,15.1% (inactive)
14,CC=NC(C)(C)C,-11.8% (inactive)
15,CC(=O)CCCCCCCCCCCCCC(C)=O,-10.8% (inactive)
16,CNCC(OCCc1ccccc1)c1ccc(O)c(O)c1 (stereo not given),-0.95% (inactive)
17,O=C(Nc1ccc(Cl)cc1C(=O)O)c1ccc([N+](=O)[O-])cc1,38.8% (inactive)
18,Nc1ccn(C2OC(COC(=O)C34CC5CC(CC(C5)C3)C4)C(O)C2O)c(=O)n1 (stereo not given),-2.4% (inactive)
19,N#Cc1ccccc1N=Nc1nc(N)c(C(N)=O)[nH]1,-5.05% (inactive)
20,CC(=O)OC(Cc1ccc2ccccc2n1)(C(F)(F)F)C(F)(F)F,6.2% (inactive)

row,Structure (SMILES),growth inhibition
1,O=C(Nc1ccccc1Cl)c1ccc([N+](=O)[O-])cc1,10.3% (inactive)
2,C=C(C)CNCCN,-0.6% (inactive)
3,O=C1Cn2c(cc(=O)c3ccccc32)O1,-9.35% (inactive)
4,O=C1CCCCCCCCCCC1,15.2% (inactive)
5,Cc1ccccc1-n1c(C)nc2cc(NC(N)=S)ccc2c1=O,-24.5% (inactive)
6,CN(C)S(=O)(=O)c1nc2nc[nH]c(=O)c2[nH]1,-15.9% (inactive)
7,Cc1cc(C)nc(C)c1.[Cl-].[Cl-].[Cl-].[Cl-].[Pt+2],7.4% (inactive)
8,CCN(CC)CCNC(=O)c1ccc(C)c(OCc2ccccc2)c1[N+](=O)[O-],-26.8% (inactive)
9,CN(C)CCOC(=O)C(O)C1CCCCC1 (stereo not given),18.4% (inactive)
10,CC(C)CC(C)Cc1ccncc1 (stereo not given),11.8% (inactive)
11,CN1CC2(CO)C(c3ccccn3)N(C)C(c3ccccn3)C(CO)(C1)C2O (stereo not given),-6.2% (inactive)
12,Oc1ccc(N=Cc2ccc3ccccc3n2)cc1,10.3% (inactive)
13,CCCCCN(CCCCC)CC(O)c1cc(-c2ccccc2)nc2c(Cl)cc(Cl)cc12 (stereo not given),18% (inactive)
14,CCOC(=O)C1C(c2cc(OC)c(OC)c(OC)c2)c2cc3c(cc2OC1(C)OC)OCO3 (stereo not given),-1.3% (inactive)
15,C[CH2][GeH][CH2]C.C[CH2][Ge]([CH2]C)[CH2]C,96.5% (active)
16,CCOC(=O)C12CC(COc3ccc([N+](=O)[O-])cc3)ON1OC(COc1ccc([N+](=O)[O-])cc1)C2 (stereo not given),2.4% (inactive)
17,CC1(c2ccccc2)OC1(C)c1ccccc1 (stereo not given),-17.1% (inactive)
18,CCNc1ccc(S(=O)(=O)O)cc1C(=O)O,-11.8% (inactive)
19,CCC1([N+](=O)[O-])CC2C=CC1C2 (stereo not given),-4.15% (inactive)
20,CN(C)C1C(CO)C(CO)C1(C)C (stereo not given),-11.9% (inactive)

# Test: NCI Yeast Anticancer Drug Screen. Data for the bub3 strain (AID 167)
# Settings: S. cerevisiae bub3 mutant strain, at 50.0 µM, active compounds read high
# How it was run: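 In this screen, a yeast mutant lacking normal mitotic checkpoint function is challenged with compound. Relative growth versus vehicle gives the inhibition value.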
row,Structure (SMILES),growth inhibition
1,O=C(O)CC(C(=O)O)C1c2ccccc2-c2ccccc21 (stereo not given),-49.2% (inactive)
2,COc1ccc(C(=O)NNC(=O)c2ccccc2)cc1,-1.1% (inactive)
3,Cc1cc(NCCN(C)C)nc(Nc2ccc(Cl)cc2)n1,10.9% (inactive)
4,O=C1CC2(C(=O)N1CN1CCOCC1)c1ccccc1-c1ccccc12,4.05% (inactive)
5,CCCCCN(C(=O)c1ccccc1C(=O)N(CCCCC)c1ccccc1)c1ccccc1,3.4% (inactive)
6,Brc1nccs1,-9.05% (inactive)
7,COC(=O)N/N=C(\C)CC(=O)Nc1ccc(Cl)cc1,-27.2% (inactive)
8,CCCCCCCCCC1OCCCO1,-4.5% (inactive)
9,CC(=O)OC(C)C(O)C(O)C(/C=C/C1CC=CC(=O)O1)OC(C)=O (stereo not given),19.6% (inactive)
10,O=C1C=Cn2cc(-c3ccccc3)c(-c3ccccc3)c21,-18.1% (inactive)
11,CCOC(=O)CNC(=O)C(Cc1ccccc1)NC(=O)c1ccccc1NC(=O)c1ccccc1 (stereo not given),0.7% (inactive)
12,CN(C)c1ccc2c(c1)Cc1cc(NC(=O)CCC(=O)O)ccc1-2,8.85% (inactive)
13,CC(C)CCN(C(=O)CCl)c1ccccc1,33.5% (inactive)
14,CC=NC(C)(C)C,3.3% (inactive)
15,CC(=O)CCCCCCCCCCCCCC(C)=O,6.25% (inactive)
16,CNCC(OCCc1ccccc1)c1ccc(O)c(O)c1 (stereo not given),-12.6% (inactive)
17,O=C(Nc1ccc(Cl)cc1C(=O)O)c1ccc([N+](=O)[O-])cc1,23.9% (inactive)
18,Nc1ccn(C2OC(COC(=O)C34CC5CC(CC(C5)C3)C4)C(O)C2O)c(=O)n1 (stereo not given),-31.2% (inactive)
19,N#Cc1ccccc1N=Nc1nc(N)c(C(N)=O)[nH]1,4.7% (inactive)
20,CC(=O)OC(Cc1ccc2ccccc2n1)(C(F)(F)F)C(F)(F)F,5.5% (inactive)

row,Structure (SMILES),growth inhibition
1,O=C(Nc1ccccc1Cl)c1ccc([N+](=O)[O-])cc1,11.2% (inactive)
2,C=C(C)CNCCN,26.6% (inactive)
3,O=C1Cn2c(cc(=O)c3ccccc32)O1,9.8% (inactive)
4,O=C1CCCCCCCCCCC1,-17.1% (inactive)
5,Cc1ccccc1-n1c(C)nc2cc(NC(N)=S)ccc2c1=O,-5.9% (inactive)
6,CN(C)S(=O)(=O)c1nc2nc[nH]c(=O)c2[nH]1,-8.55% (inactive)
7,Cc1cc(C)nc(C)c1.[Cl-].[Cl-].[Cl-].[Cl-].[Pt+2],2.6% (inactive)
8,CCN(CC)CCNC(=O)c1ccc(C)c(OCc2ccccc2)c1[N+](=O)[O-],34.8% (inactive)
9,CN(C)CCOC(=O)C(O)C1CCCCC1 (stereo not given),15.2% (inactive)
10,CC(C)CC(C)Cc1ccncc1 (stereo not given),-1.65% (inactive)
11,CN1CC2(CO)C(c3ccccn3)N(C)C(c3ccccn3)C(CO)(C1)C2O (stereo not given),-0.6% (inactive)
12,Oc1ccc(N=Cc2ccc3ccccc3n2)cc1,-19.8% (inactive)
13,CCCCCN(CCCCC)CC(O)c1cc(-c2ccccc2)nc2c(Cl)cc(Cl)cc12 (stereo not given),46.5% (inactive)
14,CCOC(=O)C1C(c2cc(OC)c(OC)c(OC)c2)c2cc3c(cc2OC1(C)OC)OCO3 (stereo not given),-5.25% (inactive)
15,C[CH2][GeH][CH2]C.C[CH2][Ge]([CH2]C)[CH2]C,96% (active)
16,CCOC(=O)C12CC(COc3ccc([N+](=O)[O-])cc3)ON1OC(COc1ccc([N+](=O)[O-])cc1)C2 (stereo not given),-3.85% (inactive)
17,CC1(c2ccccc2)OC1(C)c1ccccc1 (stereo not given),21.1% (inactive)
18,CCNc1ccc(S(=O)(=O)O)cc1C(=O)O,1.25% (inactive)
19,CCC1([N+](=O)[O-])CC2C=CC1C2 (stereo not given),-21.7% (inactive)
20,CN(C)C1C(CO)C(CO)C1(C)C (stereo not given),-2.25% (inactive)
